Sampled rows, rich in hits. Any-hit rate of the full collection: about 19%.
HT1080NT lethal: qHTS for induction of synthetic lethality in tumor cells producing 2HG: qHTS for the HT-1080-NT fibrosarcoma cell line | HT-1080-NT fibrosarcoma viability, CellTiter-Glo ATP luminescence, 48 h | Potency, µM (top dose mostly 46.1 µM), for the others: at the highest dose activity, negative = less viability, usual class: cytotoxic | hit rate 1.6% among 360,000;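 note: NT is the 2HG producing partner of a matched IDH1 knockdown line; potency is the fitted concentration of half-maximal effect; 0% = DMSO-treated cells and -100% = media-only wells without cells; nearly all actives have a fitted effect of over 55% in size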
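Toxicity toward the 2HG-producing NT line was scored as %Activity, normalised to DMSO and no-cell wells, from CellTiter-Glo luminescence after 48 hours' treatment.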
TDP1 cell CPT: qHTS for Inhibitors of human tyrosyl-DNA phosphodiesterase 1 (TDP1): qHTS in cells in presence of CPT. AID 686979, 2013. Potency, µM (top dose mostly 46.2 µM), inactives show at the top dose activity change, negative = growth inhibition, actives largely listed as inhibitors. chicken DT40 Tdp1-/-;hTDP1 cells + 20 nM CPT, ATP luminescence, 48 h. hit rate 12% among 420,000; note: potency is the fitted concentration of half-maximal effect; nearly all actives have a fitted effect of over 55% in size
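Chicken DT40 Tdp1-/- cells stably complemented with human TDP1 were seeded at 400 cells/well in medium containing 20 nM camptothecin, exposed to pin-transferred compounds, and grown at 37 °C for at least 48 hr. Viability was read as ATP luminescence.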
TDP1 cell noCPT: qHTS for Inhibitors of human tyrosyl-DNA phosphodiesterase 1 (TDP1): qHTS in cells in absence of CPT; DT40 Tdp1-/- hTDP1 cells, no CPT, ATP luminescence, 48 h; Potency, µM (titrated, usually from 46.2 µM), without a hit: top-dose activity change, negative = growth inhibition, actives largely listed as inhibitors; hit rate 15% among 420,000; AID 686978, 2013; note: potency is the fitted concentration of half-maximal effect; nearly all actives have a fitted effect of over 55% in size
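Luminescent ATP content (CellTiter-Glo) served as the growth readout. Knockout chicken DT40 cells expressing human TDP1 were exposed to compounds without camptothecin for a minimum 48 hr at 37 °C.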
IL-1B inflam inh: qHTS for Inhibitors of Inflammasome Signaling: IL-1-beta AlphaLISA Primary Screen; AID 743279, 2014; hit rate 4.7% among 360,000; THP-1 LPS/ATP IL-1B secretion, AlphaLISA, 16 h; active compounds read low; activity change, % at 57.5 µM; in the data active = activity change below about -50%; inconclusive = mostly about -30% to -49%
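THP-1 cells pretreated 1 hr with compounds (up to 57.5 uM final), then stimulated with LPS (250 ng/mL final) plus ATP (1.25 mM final); secreted IL-1B measured by AlphaLISA after 16 hr, decreased signal indicating inhibition.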
HT1080 IDH1KD tx: qHTS for induction of synthetic lethality in tumor cells producing 2HG: qHTS for the HT-1080-IDH1KD cell line; Potency, µM (series often up to 46.1 µM), inactives show at the top dose activity, negative = toxicity, hits mostly cytotoxic; HT-1080 IDH1 knockdown viability, ATP luminescence, 48 h; hit rate 2% among 360,000; AID 686971, 2013;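 note: potency is the fitted concentration of half-maximal effect; 0% = DMSO wells and -100% = cell-free medium wells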
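In this qHTS, HT-1080 cells depleted of IDH1 are exposed for 48 h at 37 °C to compound titrations. Toxicity is scored from CellTiter-Glo luminescence, with DMSO as full viability and medium alone as none.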
Numbers without * were called inactive; u = inconclusive; x = no result shown; [ ] = dose if it differs, or a comment. Unless noted, calls come from the whole dose curve; as a rule, active = well fitted curve in the direction sought with a large enough effect; inconclusive = small, poorly fitted or top-dose-only effect, or another doubt; inactive = no such curve, though single readings can be large; an effect the other way counts as inactive or inconclusive. Unless noted, % is set by controls: 0 for no effect and ±100 for the full control effect.

SMILES	HT1080NT lethal	TDP1 cell CPT	TDP1 cell noCPT	IL-1B inflam inh	HT1080 IDH1KD tx
CCOc1ccc(OCCCC(=O)N2CCN(S(=O)(=O)c3ccc(Cl)cc3)CC2)cc1	6%	u	u	-15	12%
CC(C)(C)OC(=O)N1CC=C2C(C#N)=C(N)C(C#N)(C#N)C(c3cccs3)C2C1 (stereo unspecified)	-28%	u	23µM*	-21	-24%
O=C(Nc1ccc(S(=O)(=O)N2CCOCC2)cc1)c1cc(-c2ccccc2O)n[nH]1	-3%	-19%	1%	u	-16%
O=C(/C=C/c1cccnc1)c1cc(F)ccc1O	0%	u	21µM*	-7	1%
Oc1ccc(Nc2nc(-c3ccc(O)cc3)cs2)cc1	u	11µM*	5µM*	u	u
CC1=C(C(=O)N(C(C)C)C(C)C)CC(CC(=O)NC2CCCCC2)C(=O)N1Cc1ccc(C(C)(C)C)cc1 (stereo unspecified)	u	15µM*	21µM*	-30	u
CCOCCCNC(=O)C(c1ccccc1)N(Cc1ccc2c(c1)OCO2)C(=O)c1ccccc1O (stereo unspecified)	5%	4%	-22%	-9	13%
COc1ccc(-n2c(CCNC(=O)c3ccccc3C(F)(F)F)nnc2SC)cc1	x	11%[9.04 µM]	-11%	x	x
O=C(c1ccc(F)cc1)N1CCC(C(=O)N2CCN(Cc3ccc4c(c3)OCO4)CC2)CC1	0%	2%	-2%	-5	-5%
Cc1ccc(C)c(COC(=O)c2cc(S(=O)(=O)N3CCCCC3)ccc2N2CCOCC2)c1	-1%	u	13µM*	-9	3%
COc1cc(OC)c(NC(=O)CCNC(=O)Cn2cnc3ccccc3c2=O)cc1Cl	1%	18µM*	u	-1	-2%
CCN(Cc1ccccc1)S(=O)(=O)CCNC(=O)c1ccc(OC)cc1	17%	9%	-27%	-17	3%
CCOC(=O)C1CCN(C(=O)Nc2ccc3nc(-c4ccco4)c(-c4ccco4)nc3c2)CC1	-3%	u	18µM*	-11	-3%
CCCCn1c(SCC(=O)N2c3ccccc3Sc3ccccc32)nc2c1c(=O)n(C)c(=O)n2C	-29%	u	26µM*	u	u
Cc1cc(N2CCCCC2)nc2ccc(NC(=O)c3cccc(F)c3)cc12	x	7.3µM*	7.3µM*	x	x
CCOC(=O)C1(CCOc2ccccc2)CCN(Cc2cccc(-n3cccn3)c2)CC1	-14%	16µM*	16µM*	3	u
Cc1ccc(NC(=O)CNC(=O)c2cccs2)nc1	8%	-5%	-9%	7	11%
CC(C)(C)NC(=O)C(c1ccc(-c2ccccc2)cc1)n1c(=O)c(-c2ccco2)nc2ccccc21 (stereo unspecified)	u	u	u	-26	-22%
O=C(COc1cccc(C(F)(F)F)c1)NCC(c1ccco1)N1CCCCC1 (stereo unspecified)	-22%	u	u	u	-4%
O=C(CSc1cccc(C(F)(F)F)c1)N1CCN(S(=O)(=O)c2ccccc2)CC1	-7%	u	u	-55*	-13%
CCOc1c(Cl)cc(CNC(C)(C)CC(C)(C)C)cc1OC	u	u	21µM*	-12	u
COc1ccc(N2CCN(C(=O)c3ccc4c(=O)n5c(nc4c3)CCCCC5)CC2)cc1	-4%	-27%	u	-15	8%
COc1ccc(NC(=O)C2Cc3c(-c4cccc(F)c4)ccnc3O2)cc1OC (stereo unspecified)	u	7.3µM*	4.6µM*	-15	u
COCCC(=O)N1CCC(Oc2ccc(C(=O)N3C[C@@H]4CCC[C@H]3C4)cc2)CC1	0%	0%	6%	1	3%
Cc1c(C(=O)C(=O)N2c3ccc(F)cc3CCC2C)c2ccccc2n1C (stereo unspecified)	3.3µM*	2.6µM*	2.6µM*	27	2.3µM*
SMILES	HT1080NT lethal	TDP1 cell CPT	TDP1 cell noCPT	IL-1B inflam inh	HT1080 IDH1KD tx
CCN(c1ccccc1)S(=O)(=O)c1cc(C(=O)OC(C)C(=O)Nc2ccc3c(c2)OCCO3)ccc1C (stereo unspecified)	-13%	u	16µM*	16	-25%
Cn1c(=O)oc2cc(S(=O)(=O)NCCC(=O)NCc3ccc(F)cc3)ccc21	2%	-12%	-4%	1	1%
CC(=O)c1cccc(NC(=O)C2CCCN2S(=O)(=O)c2cccs2)c1 (stereo unspecified)	14%	-2%	10%	21	5%
CC(=O)NCCc1cc2ccc(C)c(C)c2[nH]c1=O	-1%	0%	-2%	12	9%
Cc1cc(C)n2c(NC3CCCCC3)c(-c3ccccn3)nc2n1	-7%	u	23µM*	43	4%
COc1ccc(NC(=O)CN(C)S(=O)(=O)c2ccc3[nH]c4c(c3c2)CCCC4)cc1Cl	x	23µM*	u	x	x
Cc1cccc(NC(=O)CSc2cccc3cccnc23)c1C	-1%	2%	-21%	38	-7%
Cc1cccc(C)c1NC(=O)C1C2C=CC(C2)C1C(=O)NCc1ccccn1 (stereo unspecified)	9%	0%	-3%	-5	-3%
CC(C)Cn1c(SCC(=O)N2CCOCC2)nc2ccccc2c1=O	2%	-4%	14%	u	-1%
CCc1nc2nc(C)cc(Nc3cc(Cl)ccc3OC)n2n1	x	-24%	-29%	x	x
Cc1cc([N+](=O)[O-])c(NCCCCCCO)c([N+](=O)[O-])c1	u	0%	-21%	-10	-10%
COCC(C)n1c(C)cc(C(=O)CSc2nnc(Nc3ccccc3F)s2)c1C (stereo unspecified)	-3%	23µM*	u	-16	-26%
CCOc1ccccc1NC(=O)Cn1c(=O)n(Cc2ccccc2)c(=O)c2c1c1cc(C)ccc1n2C	x	3%	0%	x	x
O=C(COC(=O)c1cc([N+](=O)[O-])ccc1NCc1ccccc1Cl)NCC(F)(F)F	-15%	6%	-25%	10	-12%
C/C=C(/C)C(=O)O[C@@H]1c2cc3c(c(OC)c2-c2c(cc(OC)c(OC)c2OC)[C@@H](OC(C)=O)[C@@H](C)[C@H]1C)OCO3	2%	18µM*	16µM*	1	11%
OCCCNC(=S)Nc1ccc2nccnc2c1	-1%	-20%	u	9	-9%
C=C(C)Cn1c(CCCNC(=O)CCC)nc2ccccc21	-2%	13µM*	15µM*	8	-10%
Cn1cc(CN(C(=O)Nc2ccc(Cl)c(Cl)c2)C2CCCCC2)c2ccccc21	x	2.3µM*	4.1µM*	x	x
CN1OC[C@@H]2CN(C(=O)CCc3ccccc3)[C@H](c3cccc(-c4ccccc4)c3)C[C@@H]21	-4%	26µM*	u	0	-3%
Cc1ccc(-n2c(=O)c3c4c(sc3n(Cc3cc(=O)n5cc(Cl)ccc5n3)c2=O)CCC4)cc1C	x	-10%	-6%	x	x
